Active and inactive are the calls of the source. How the source made its calls: active means hit-call score of the fitted dose curve at least 0.9, where 1 is the maximum; inactive means score below 0.9.
Target: human CDK2/CyclinA CMGC Kinase, CDK2 (gene 1017) (UniProt P24941)
Assay: ERF_FR_ENZ_hCDK2: Eurofins (ERF) Enzymatic Radiometric [Km ATP] KinaseProfiler LeadHunter Assay for human CDK2/CyclinA CMGC Kinase
Description: ERF_FR_ENZ_hCDK2 is a biochemical, single-readout assay that uses extracted gene-proteins in a cell-free assay. Measurements were taken 0.5 hour after chemical dosing in a 96-well plate. See CDK2 /CyclinA Human CMGC Kinase Enzymatic LANCE Assay [Km ATP], Cerep.ERF_FR_ENZ_hCDK2 is an assay component calculated from the ERF_FR_ENZ_hCDK2 assay. It is designed to measure enzyme activity using a type of enzyme reporter as detected by fluorescence intensity with LANCE technology.Data from the assay component ERF_FR_ENZ_hCDK2 was analyzed at the assay endpoint, ERF_FR_ENZ_hCDK2, in the positive analysis fitting direction relative to DMSO as the negative control and baseline of activity. Using a type of enzyme reporter, loss-of-signal activity can be used to understand changes in enzymatic activity as they relate to gene CDK2. To generalize the intended target to other relatable targets, this assay endpoint is annotated to the kinase intended target family, where the subfamily is serine/threonine kinase.
CDK2/cyclinA (h) is incubated with 8 mM MOPS pH 7.0, 0.2 mM EDTA, 0.1 mg/mL histone H1, 10 mM MgAcetate and [gamma-33P]-ATP (specific activity and concentration as required). The reaction is initiated by the addition of the Mg/ATP mix. After incubation for 40 minutes at room temperature, the reaction is stopped by the addition of phosphoric acid to a concentration of 0.5%. […]

Structure (SMILES) | outcome
O=C(/C=C/c1ccc(O)cc1)CC(=O)/C=C/c1ccc(O)cc1 | inactive
COc1cc(CCC(=O)CC(=O)CCc2ccc(O)c(OC)c2)ccc1O | inactive

From PubChem BioAssay AID2284064 (EPA ToxCast)
